Results as given in PubChem BioAssay AID1245 (Sanford-Burnham Center for Chemical Genomics, 2008).
Values without a mark were called inactive. Active and inactive are the calls of the source. The rule behind the calls is not given here.

Assay: Bcl-B/Puma-BH3 peptide binding displacement, dose response, counter-screen for TR3-derived Bcl-B inhibitor project, biochemical, fluorescence polarization (AID 1245)
Details: Bcl-B/FITC-Puma-BH3 fluorescence polarization binding

Structure (SMILES) | EC50
Cc1ccc(C)n1-c1ccc(Br)cc1C(=O)O | 1 µM (active)
Cc1cc(C)nc(/N=C(/N)Nc2cccc(N)c2)n1 | > 25 µM
